The results in this text go back to PubChem BioAssay (NCI).

Among the test systems are DU-145 prostate; K-562 leukemia; MALME-3M melanoma; MDA-MB-231 breast; RXF 393 renal; SF-268 CNS; SF-295 CNS; SF-539 CNS; UACC-257 melanoma; M14 melanoma; HCT-15 colon; HT29 colon; SNB-75 CNS; SNB-19 CNS; U251 CNS; PC-3 prostate; SK-MEL-5 melanoma; UACC-62 melanoma; SK-MEL-28 melanoma; LOX IMVI melanoma.
Common to all, as to experiment: NCI-60 one-dose screen, 48 h (100 = growth as untreated, 0 = no growth, -100 = all killed)
Common to all, as to details: 10 µM unless noted

The panel holds about 83,000 compounds, 20% with a hit somewhere; the sample as a whole holds those more often.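 Method: cells in 96-well plates; compound added at one concentration; 48 h incubation; percent growth measured; values under 10 scored active.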 Unmarked numbers belong to inactive results. The source made the active and inactive calls.

On to `CCCCNC(=O)CC1=C(C)/C(=C/c2[nH]c(-c3ccc[nH]3)cc2OC)N=C1C`, for which the growth in the experiment with DU-145 prostate was 34.6%; in the experiment with K-562 leukemia, 1.68% (active); in the experiment with MALME-3M melanoma, 34%; with MDA-MB-231 breast, 13.5%; in the experiment on RXF 393 renal it was 59.4%; in the experiment with SF-268 CNS, 27%. Moreover, the growth in the experiment with SF-295 CNS is 14.6%; in the experiment with SF-539 CNS it was 27.8%; with UACC-257 melanoma, 5.48% (active); in the experiment on M14 melanoma it was -43.1% (active); in the experiment with HCT-15 colon, 2.62% (active); in the experiment with HT29 colon, 9.63% (active). In addition, the growth in the experiment on SNB-75 CNS is 65.3%; with SNB-19 CNS it was 67.1%; in the experiment with U251 CNS, 28.7%; with PC-3 prostate, 6.07% (active); in the experiment on SK-MEL-5 melanoma, 1.34% (active); with UACC-62 melanoma, -28.9% (active). Besides, the growth with SK-MEL-28 melanoma was 31%.
Regarding `C=C1CC[C@@H]2[C@](C)(COC(C)=O)[C@H](OC(C)=O)CC[C@@]2(C)[C@@H]1CC(Nc1ccc(S(=O)(=O)Nc2ncccn2)cc1)C1=CCOC1=O` (stereo partly drawn), the growth was 14.9% in the experiment with DU-145 prostate; 4.6% (active) with K-562 leukemia; -4.93% (active) in the experiment with MALME-3M melanoma; -1.01% (active) in the experiment with MDA-MB-231 breast; -70% (active) in the experiment on RXF 393 renal; 18.3% with SF-268 CNS. Besides, the growth was 68% in the experiment with SF-295 CNS; -69% (active) in the experiment on SF-539 CNS; 16.6% in the experiment on UACC-257 melanoma; 4.76% (active) in the experiment on M14 melanoma; -51.4% (active) with HCT-15 colon; -48.6% (active) with HT29 colon. Besides, the growth in the experiment with SNB-75 CNS was 25.6%; in the experiment with SNB-19 CNS, 36.7%; in the experiment with U251 CNS, -19% (active); with PC-3 prostate, 15.1%; in the experiment on SK-MEL-5 melanoma, 24.1%; in the experiment with LOX IMVI melanoma, -79.8% (active). Besides, in the experiment on SK-MEL-28 melanoma, the growth was -17.7% (active).
As to `O=C(Nc1nc2ccc(C(=O)N3CCN(/C=C/c4ccccc4)CC3)cc2s1)c1ccc(NCCc2ccccc2)c([N+](=O)[O-])c1`, the growth was 70.7% with DU-145 prostate; -18.7% (active) with K-562 leukemia; -0.217% (active) in the experiment on MALME-3M melanoma; 66% in the experiment with MDA-MB-231 breast; 53.2% in the experiment with RXF 393 renal; 63.2% with SF-268 CNS. The growth with SF-295 CNS is 45.7%; in the experiment on SF-539 CNS, 71.7%; with UACC-257 melanoma, 37.3%; with M14 melanoma it was 12.9%; with HCT-15 colon, 22.4%; with HT29 colon, 5.52% (active). For the same compound, the growth was 79% with SNB-75 CNS; 70.2% in the experiment with SNB-19 CNS; 42.3% in the experiment with U251 CNS; 45% in the experiment with PC-3 prostate; 15% in the experiment with SK-MEL-5 melanoma; 58.3% in the experiment with UACC-62 melanoma. In addition, in the experiment on SK-MEL-28 melanoma, the growth is 76%.
Take `OCCn1cc(-c2nc(-c3c[nH]c4ncccc34)cs2)c2cc(F)ccc21`: the growth was 83.7% in the experiment with DU-145 prostate; 21.5% with K-562 leukemia; 84.9% in the experiment on MALME-3M melanoma; 64.5% with MDA-MB-231 breast; 51.1% in the experiment with RXF 393 renal; 77% in the experiment with SF-268 CNS. Moreover, the growth was 72.1% with SF-295 CNS; 81.5% in the experiment with SF-539 CNS; 87.8% in the experiment on UACC-257 melanoma; 63.8% in the experiment with M14 melanoma; 41.6% in the experiment on HCT-15 colon; 46.8% in the experiment on HT29 colon. In addition, the growth in the experiment with SNB-75 CNS was 72.5%; with SNB-19 CNS it was 79.5%; with U251 CNS, 62.9%; with PC-3 prostate, 48.7%; with SK-MEL-5 melanoma it was 63%; in the experiment with LOX IMVI melanoma it was 65.5%. The growth in the experiment on SK-MEL-28 melanoma is 89.8%.
Consider `C=C1C(=O)O[C@H]2[C@H]1CC/C(COC(=O)/C=C\C(=O)NCc1ccc(Cn3c(=O)sn(CCI)c3=O)cc1)=C\CC[C@@]1(C)O[C@@H]21`, for which the growth in the experiment with DU-145 prostate is 34.4%; with K-562 leukemia, 4.34% (active); in the experiment on MALME-3M melanoma, -30% (active); in the experiment with MDA-MB-231 breast, 64.6%; with RXF 393 renal, 11.6%; with SF-268 CNS, 70.2%. Besides, the growth in the experiment with SF-295 CNS was 105%; in the experiment on SF-539 CNS it was 52%; in the experiment on UACC-257 melanoma, 67.7%; in the experiment with M14 melanoma it was 36.2%; with HCT-15 colon, 15.6%; with HT29 colon, 26.3%. The growth in the experiment with SNB-75 CNS was 99.1%; with SNB-19 CNS it was 99%; with U251 CNS it was 70%; in the experiment with PC-3 prostate it was 69%; in the experiment on SK-MEL-5 melanoma, 101%; with UACC-62 melanoma, 55.4%. For the same compound, the growth with SK-MEL-28 melanoma was 40.4%.
As for `CSc1nc2ncc([N+](=O)[O-])c(=O)n2[nH]1`, the growth in the experiment with DU-145 prostate was 110%; with K-562 leukemia, 104%; in the experiment with MALME-3M melanoma it was 101%; in the experiment on MDA-MB-231 breast it was 108%; with RXF 393 renal, 105%; with SF-268 CNS, 98.8%. Moreover, the growth in the experiment with SF-295 CNS is 96.6%; with SF-539 CNS it was 100%; in the experiment with UACC-257 melanoma, 105%; with M14 melanoma it was 98.4%; in the experiment with HCT-15 colon, 105%; with HT29 colon, 107%. The growth in the experiment with SNB-75 CNS was 93%; with SNB-19 CNS, 103%; in the experiment on U251 CNS, 102%; in the experiment on PC-3 prostate, 98.1%; with SK-MEL-5 melanoma it was 103%; in the experiment with LOX IMVI melanoma, 101%. Further, in the experiment on SK-MEL-28 melanoma, the growth is 105%.
Turning to `COc1ccc(Nc2ncc(Br)c(NCCCNC(=O)c3cccs3)n2)cc1`, the growth with DU-145 prostate was 35.6%; in the experiment with K-562 leukemia, 28%; with MALME-3M melanoma it was 55.4%; in the experiment with MDA-MB-231 breast, 31.2%; in the experiment on RXF 393 renal, -26.7% (active); in the experiment with SF-268 CNS, 13.2%. Further, the growth in the experiment on SF-295 CNS is 52.4%; in the experiment on SF-539 CNS, 14.8%; with UACC-257 melanoma it was 105%; with M14 melanoma it was 50.2%; in the experiment on HCT-15 colon, 34.5%; in the experiment with HT29 colon, 51.6%. Also, the growth was 48.9% in the experiment with SNB-75 CNS; 56.8% with SNB-19 CNS; 52.7% in the experiment with U251 CNS; 42.1% in the experiment with PC-3 prostate; 69.5% with SK-MEL-5 melanoma; 45.7% in the experiment with UACC-62 melanoma. Moreover, the growth in the experiment on SK-MEL-28 melanoma was 68.4%.
